Shown are actives, neighbours in structure and some others; about 1% of the full set was active somewhere.
WRN inhibitor = WRN helicase (human) inhibition; Potency, µM (series often up to 114 µM), inactives show at the highest dose activity change, negative = inhibition, hits mostly inhibitors; WRN helicase unwinding, fluorescent forked duplex, kinetic; Q14191; 360,000 tested, 0.46% active; AID 651768; further: on the % scale 0 is the no-effect control and ±100 the full control effect; nearly all actives have a fitted effect of over 55% in size
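Kinetic red-fluorescence monitoring (525/598 nm) tracks WRN helicase activity after 100 nM fluorophore-quencher forked duplex and 2 mM ATP are added to 20 nM enzyme pretreated 15 min at room temperature with compound.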
BLM inh = Bloom syndrome helicase (human) inhibition | recombinant BLM DNA unwinding, fluorescence dequenching | Potency, µM (top dose mostly 56.1 µM), for the others: at the top dose activity change, negative = inhibition, usual class: inhibitors | 350,000 tested, 0.2% active | P54132;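 further: plate controls were vehicle for no effect and no enzyme for full effect; nearly all actives have a fitted effect of over 35% in size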
APEX1 inh = APE1 (human) endonuclease inhibition | recombinant APE1, TAMRA/BHQ-2 abasic DNA cleavage fluorescence | Potency, µM (doses to about 65.8 µM), inactives show at the highest dose activity change, negative = inhibition, usual class: inhibitors | 350,000 tested, 0.35% active;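 further: plate controls were vehicle for no effect and reference inhibitor for full effect; nearly all actives have a fitted effect of over 55% in size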
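Readout is kinetic fluorescence (ex 525, em 598 nm) from cleavage of 50 nM TAMRA/BHQ-2 THF abasic duplex by 0.75 nM APE1, compound added 15 min beforehand at RT.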
RECQ1 inh = inhibitors of human RECQ1 DNA helicase | P46063 | RECQ1 DNA unwinding, red fluorescence kinetic read | Potency, µM (doses to about 57.3 µM), inactives show top-dose activity, negative = inhibition, most hits filed as inhibitors | 240,000 tested, 0.54% active;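 further: plate controls were vehicle for no effect and no enzyme for full effect; nearly all actives have a fitted effect of over 30% in size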
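50 nM RECQ1T1 preincubated 15 min with compound in Tris pH 8.0 buffer with MgCl2, DTT, Tween-20 and 2.5 ug/ml poly(dI-dC); started with 200 nM TAMRA/BHQ-2 forked duplex and 2 mM ATP. Unwinding read as fluorescence (525/598 nm), two reads 2 h apart.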
L3MBTL1 inh = L3MBTL1 (human) inhibition; Q9Y468; AlphaScreen L3MBTL1–H3K9me1 peptide binding; Potency, µM (series often up to 57.1 µM), for inactives: top-dose activity, negative = inhibition, hits mostly inhibitors; 230,000 tested, 0.66% active; AID 485360; further: on the % scale 0 is the no-effect control and ±100 the full control effect; nearly all actives have a fitted effect of over 60% in size
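Read-out is AlphaScreen signal from streptavidin donor and nickel chelate acceptor beads (10 ug/mL final each) bridging L3MBTL1 (50 nM) and biotinylated K9-monomethylated H3(1-15) peptide (75 nM), after 30 min compound exposure at room temperature.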
FEN1 inh-1 = human FEN1 inhibition; P39748; Recombinant FEN1 flap cleavage, fluorescence, 15 min; Potency, µM (series often up to 114 µM), inactives show at the top dose activity change, negative = inhibition, actives largely listed as inhibitors; 390,000 tested, 0.35% active; further: on the % scale 0 is the no-effect control and ±100 the full control effect; nearly all actives have a fitted effect of over 65% in size
Target sequence (P39748 whole entry, looked up): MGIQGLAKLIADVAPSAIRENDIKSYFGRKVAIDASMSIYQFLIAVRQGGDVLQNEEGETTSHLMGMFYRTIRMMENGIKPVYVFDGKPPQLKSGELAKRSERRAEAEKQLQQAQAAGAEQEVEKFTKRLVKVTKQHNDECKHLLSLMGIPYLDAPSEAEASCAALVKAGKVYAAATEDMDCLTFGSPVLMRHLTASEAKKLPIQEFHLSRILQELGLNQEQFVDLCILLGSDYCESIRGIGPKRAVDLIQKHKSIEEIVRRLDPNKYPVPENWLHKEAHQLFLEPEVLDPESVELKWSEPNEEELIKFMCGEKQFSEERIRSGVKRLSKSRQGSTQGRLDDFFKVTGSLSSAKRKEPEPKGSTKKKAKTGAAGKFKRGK
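Compounds are tested as a concentration series against 10 nM FEN1; after a 15 min room-temperature preincubation, 50 nM substrate starts cleavage, with plate reads at 0 and 15 min. Normalized responses are fitted by a Hill equation.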
FEN1 inh-2 = FEN1 inhibition, cherry-pick retest; shares compounds with FEN1 inh-1; FEN1 flap cleavage, TAMRA/BHQ2 fluorogenic DNA substrate; Potency, µM, usual class: inhibitors; 880 tested, 79% active; AID 720498; further: nearly all actives have a fitted effect of over 60% in size
Numbers without * were called inactive; ? = inconclusive; . = no result shown; [ ] = remark or other dose. The call rests on the fitted dose curve; in most records, active means well fitted curve in the direction sought with a large enough effect; inconclusive means small, poorly fitted or top-dose-only effect, or another doubt; inactive means no such curve, though single readings can be large; an effect the other way counts as inactive or inconclusive. Potency means the concentration at half of the fitted maximal effect.

SMILES | WRN inhibitor | BLM inh | APEX1 inh | RECQ1 inh | L3MBTL1 inh | FEN1 inh-1 | FEN1 inh-2
COc1ccc(/C=C2\C(=O)NC(=S)N2C(=O)c2ccc(C)cc2)cc1 | 56.2µM* | 25.1µM* | -2.0% | 17.0% | -13.6% | ? | 75.7*
O=C(O)c1ccc(-c2nc(-c3ccc(Cl)c(Cl)c3)cs2)cc1 | 9.9% | -12.6% | 6.7% | -11.4% | . | -4.5% | .
Cc1cc(NS(=O)(=O)c2ccc(NC(=O)c3ccccc3F)cc2)no1 | -2.9% | . | 12.4% | . | -1.4% | 21.2% | .
Cc1noc(C)c1COc1ccc(C(=O)Nc2ccccn2)cc1 | 1.6% | -2.0% | 17.3% | . | . | -10.7% | .
CC(C)(C)N(Cc1ccccc1)C(=O)COC(=O)c1ccc([N+](=O)[O-])o1 | 5.7% | . | 16.3% | . | -7.3% | ? | 21.3*
CCOC(=O)c1c(C)[nH]c(C)c1C(=O)COC(=O)c1ccc([N+](=O)[O-])s1 | -4.1%[11.6 µM] | . | -21.5% | . | ? | ? | 26.9*
Oc1ccc(Nc2nc(N3CCCC3)c3ccccc3n2)cc1 | ? | -1.8% | -7.9% | ? | -14.9% | 50.1µM* | 33.8*
CC(=O)NC1C(=O)N(CCN2CCOCC2)c2ccc(Br)cc21 (stereo not given) | 12.6% | -10.8% | ? | . | . | ? | .
Cc1c2ccncc2cc2c1[nH]c1ccccc12 | 1.3%[11.6 µM] | . | . | . | . | 17.8µM* | 16.9*
CCOc1ccc(S(=O)(=O)Nc2cc(SCC(=O)O)c(O)c3ccccc23)cc1 | 79.4µM* | ? | 8.7% | . | ? | ? | 67.5*
CCN1/C(=C\c2ccc3cc(C)ccc3[n+]2CC)Sc2cc(C)c(C)cc21 | 44.7µM* | 0.3% | -0.2% | ? | ? | . | 8.49*
CC(=O)NC1=NC(=O)/C(=C/c2cn(C(C)=O)nc2-c2ccccc2)S1 | -14.5%[11.6 µM] | -1.6% | 1.4% | -3.9% | -4.4% | ? | .
COc1ccc(OC)c(/C=C/c2ccccc2)c1 | . | . | . | . | . | 3.5% | .
CC(/C=N/n1c(-c2ccc(Cl)cc2)n[nH]c1=S)=C\c1ccco1 | -11.7%[11.6 µM] | -14.9% | 12.4% | -2.0% | -14.6% | -13.3% | .
CCN(CC)CCNc1ccc(CO)c2oc3cc(Cl)ccc3c(=O)c12 | 7.0% | . | . | . | . | . | .
CC1(C(=O)NS(=O)(=O)c2cccc(Cl)c2)CCN1C(=O)C1(c2ccc(Cl)cc2)CCC1 (stereo not given) | 2.8% | . | . | . | . | . | .
COc1ccc(CN(C(=O)c2ccc(OCC(C)C)cc2)C2CCS(=O)(=O)C2)cc1 (stereo not given) | . | -4.9% | . | . | . | -6.3% | .
OC1CCCN(Cc2ccc3ccc4cccc5ccc2c3c45)C1 (stereo not given) | 21.1%[57.1 µM] | 187.6% | ? | 33.8% | 1.2% | 56.2µM* | 42.6*
Oc1ccccc1C=NNC(=S)NC1CC2C=CC1C2 (stereo not given) | -11.3% | . | . | . | . | . | .
Cc1ccc(Cl)c2c1N[C@@H](c1ccc(C(=O)O)cc1)[C@H]1CC=C[C@@H]21 | . | -2.1% | . | . | . | -34.1% | .
CN(C)CCNc1ncnc2ccc(-c3ccc4c(c3)OCO4)cc12 | . | . | . | . | . | . | 30.1*
CC1CCCC(NC(=O)COC(=O)c2ccc([N+](=O)[O-])s2)C1C (stereo not given) | -8.4% | . | ? | . | ? | -23.8% | 6.01*
Oc1ccc(N=Nc2ccccc2-c2nn[nH]n2)c(O)c1 | -15.7%[11.6 µM] | -2.5% | -12.0% | . | . | ? | 37.9*
CCC1CC=CC2C1C(=O)N(Cc1ccccc1)C2c1ccc2ccccc2c1 (stereo not given) | . | -8.1% | -5.0% | 0.2% | . | -17.8% | .
COc1ccccc1CNC(=O)C1(c2cccs2)CCOCC1 | . | 0.1% | . | . | . | 20.1% | .
Cc1ccc(NC(=O)CN2C(=O)N/C(=C/c3ccccc3OCc3cccc(C(=O)O)c3)C2=O)cc1 | 50.1µM* | ? | 18.9µM* | . | . | 70.8µM* | 75.7*
COC(=O)c1c(NC(=O)CCCOc2ccc(C)cc2)sc2c1CCCC2 | . | -2.5% | . | . | . | 1.1% | .
